Shiga toxin inh = A qHTS for Small Molecule Inhibitors of Shiga Toxin. Vero cells, Shiga toxin protein synthesis inhibition reporter. inhibition, % at 38.7 µM. hit rate 9.2% among 290,000; in the data active means inhibition mostly above about 28%, no sharp cut-off; inactive means mostly below about 43%; further: 0% is about no effect
CHX counter = Cycloheximide Counterscreen for Small Molecule Inhibitors of Shiga Toxin; cell reporter, cycloheximide protein synthesis inhibition counterscreen; hit rate 12% among 300,000; max response, %; AID 2314, 2010; in the data active means max response mostly above about 13%, no sharp cut-off; inactive means mostly below about 14%; further: read at 38.3 µM for the half of the compounds with a filed dose; 0% is about no effect
Marburg entry inh = qHTS for inhibitors of binding or entry into cells for Marburg Virus | Marburg virus pseudotyped entry inhibition, cell reporter | Potency, µM (top dose mostly 37.8 µM), for inactives: at the top dose activity change, negative = inhibition, most hits filed as inhibitors | hit rate 1.8% among 300,000; calls by dose curve; tested in HEK293 cells; further: potency means the concentration at half of the fitted maximal effect; on the % scale 0 is the no-effect control and ±100 the full control effect
LASV entry inh = qHTS for Inhibitors of binding or entry into cells for Lassa Virus; Lassa virus pseudotype entry inhibition, cell reporter; Potency, µM (titrated, usually from 37.9 µM), inactives show at the top dose activity change, negative = inhibition, actives largely listed as inhibitors; hit rate 1.2% among 300,000; AID 540256, 2011; calls by dose curve; tested in HEK293 cells; further: potency means the concentration at half of the fitted maximal effect; on the % scale 0 is the no-effect control and ±100 the full control effect; nearly all actives have a fitted effect of over 50% in size
* hit, by the source's call; ? = inconclusive; nt = not tested or not shown; ! = not active in a repeat; [ ] = another dose, or the depositor's remark. A selection: hits, their analogues and other compounds. The true share with any hit is near 12%.

SMILES	Shiga toxin inh	CHX counter	Marburg entry inh	LASV entry inh
CCC(C)(C)n1nnnc1C(c1ccc2ncccc2c1)N1CCN2CCCC2C1 (stereo not drawn)	-5	-4	1%	-6%
CCc1ccc(OCC(=O)NC(=S)Nc2cccc(CO)c2)c(Br)c1	41	22*	14%	8%
COc1cccc(OCCCN2CCN(S(=O)(=O)c3ccc(NC(C)=O)cc3)CC2)c1	-8	-2	6.5µM*	8.2µM*
NC(=O)CC(NC(=O)c1ccccc1)c1ccc(NCCOc2ccccc2)c([N+](=O)[O-])c1 (stereo not drawn)	-3	-1	nt	nt
CCC1=Nc2cc(C(=O)N3CCC(C)CC3)ccc2Sc2ccc(C)cc21	nt	nt	-34%[46.1 µM]	-4%[46.1 µM]
COC(=O)c1c(-c2cccs2)csc1NC(=O)COc1c(C)ccc(C)c1C	nt	nt	?	3%[46.1 µM]
Fc1cccc(-c2cc3nc4c(c(N5CCN(c6cnccn6)CC5)n3n2)CCCC4)c1	nt	nt	-2%	nt
Cc1ccc(C2=NNC(=O)C(P(=O)(c3ccccc3)c3ccccc3)C2)cc1 (stereo not drawn)	3	-3	nt	nt
CC1(C)CC(CC(=O)NNc2nc(-c3ccccc3)cs2)C(=O)O1 (stereo not drawn)	-8	-1	1.3µM*	12%
Cc1ccc(NC(=O)c2cccc(Cl)c2)nc1	161	29*	?	3%
O=C1c2ccccc2C(=O)c2c1oc(C(F)(F)F)c2C(=O)c1ccccc1	30	24*	?	?
COc1ccc(-c2cc3nc4ccccc4n3c(N)c2C#N)cc1	56*	29*	nt	nt
Clc1ccc(-n2ncc3c(NCC4CCCO4)ncnc32)cc1 (stereo not drawn)	50*	40*	-14%	-11%
COC(=O)c1ccc(NC(=O)CSc2ccccc2)cc1	64*	31*	?	4%
O=C(O)/C(=C\c1ccc(-c2ccccc2[N+](=O)[O-])o1)c1ccccc1	28*	11	nt	nt
Fc1cccc(Nc2ncnc3sccc23)c1	27	9.8*	nt	nt
COc1ccccc1C(=O)Nc1cc(-c2ccc(C)cc2)no1	83*	25*	?	25%[46.1 µM]
CCc1cc2cc(C(=O)Nc3ccccc3F)sc2s1	97*	30*	?	-7%
Cc1c(C)n(Cc2ccccc2)c2ccc(C(=O)OCCCN(C)C)cc12	-8	0	10µM*	?
Cc1nc(SCC(=O)Nc2ccc3c(c2)OCCO3)nc(C)c1C	16	13	?	12%
CCc1ccccc1NC(=O)N1CCOc2ccccc21	nt	nt	nt	1%[46.1 µM]
CCCCn1c(N)c(N(CCOC)C(=O)CCCc2nc3ccccc3c(=O)[nH]2)c(=O)[nH]c1=O	nt	nt	21%	2%
Cc1cccc(N2CCN(CCCNC(=O)c3ccc(NC(=O)C4=CSCCO4)cc3)CC2C)c1 (stereo not drawn)	13	-2	?	?
COc1cc2[nH]c(=S)n(NC(=O)CC(C)C)c(=O)c2cc1OC	-4	-3	1%	?
COc1ccc(/C=C/C2=CC(C)(C)NC(=S)N2)cc1OC	-3	-3	nt	nt
SMILES	Shiga toxin inh	CHX counter	Marburg entry inh	LASV entry inh
S=C(Nc1ccc2c(c1)OCCO2)Nc1ccc2c(c1)OCO2	120*	57*	nt	nt
CC(NC(=O)Nc1ccc(Br)cc1)C(C)(C)C (stereo not drawn)	80*	27*	nt	nt
Cc1ccc(SCc2nc(-c3ccc(C(=O)NCCc4ccc(Cl)cc4)cc3)oc2C)cc1	nt	nt	nt	5%[46.1 µM]
O=C(Nc1cc2c(cc1Cl)OCCCO2)c1ccco1	105*	80*	5%	-8%
COCCn1nnnc1C(C(C)C)N1CCSCC1 (stereo not drawn)	1	4	nt	nt
CN1N=C(C(=O)N=c2sc3ccccc3n2C)CCC1=O	nt	nt	?	-2%[46.1 µM]
CCCS(=O)(=O)C/C(N)=N/OC(=O)c1ccccc1Cl	32	-1	?	9%[46.1 µM]
COc1cccc(C2c3c(-c4ccccc4O)n[nH]c3C(=O)N2CCc2ccc(OC)c(OC)c2)c1 (stereo not drawn)	nt	nt	7.1µM*	?
CCOC(=O)C(C(=O)OCC)C(Nc1cccc(Br)c1)c1ccccc1 (stereo not drawn)	-26	-3	-5%	1%
O=C(Nc1ccc(F)cc1)c1cccc(N2C(=O)C3C4C=CC(C5CC45)C3C2=O)c1 (stereo not drawn)	-7	-2	-13%[46.1 µM]	?
O=C(OCCN1C(=O)c2ccccc2C1=O)c1ccc(S(=O)(=O)N2CCCCCC2)cc1	-7	-2	24%	1%
COc1ccc(CNC(=O)Nc2cccs2)cc1OC	20	-1	18%	2%
CCn1cc(CNC(=O)CCc2nnc(CCC3CCCCC3)o2)cn1	18	-2	nt	nt
COc1cc(OC)cc(-c2nc(-c3cccs3)no2)c1	76	44*	29%[46.1 µM]	?
COc1cc(SC)ccc1C(=O)NCc1ccc(C)cc1	31	16*	5%	-22%
CC(C)COC(=O)/C(C#N)=C\c1ccc(-c2ccccc2Cl)o1	nt	nt	nt	-2%[46.1 µM]
C/C(=N/Nc1nc(C)cc(-c2ccccc2)n1)c1ccco1	56	21*	0%[46.1 µM]	?
COc1ccc(NC(C)C(=O)Nc2ccc(C(C)(C)C)cc2)cc1Cl (stereo not drawn)	38	20*	-7%	-22%
COc1ccc(S(=O)(=O)NCC(c2ccc3c(c2)OCO3)N2CCN(C)CC2)cc1OC (stereo not drawn)	nt	nt	2%	3%
Cc1cccnc1NC(=O)c1sc2ccccc2c1Cl	90*	51*	?	?
O=C(Nc1ccccc1)N(C1=NCCCCS1)c1cccc2ccccc12	76	46*	9%	7%
O=[N+]([O-])c1cccc(/C=C/C=N/Nc2nc(N3CCCCC3)nc(N3CCCCC3)n2)c1	17	8	13%[46.1 µM]	nt
O=C(CNc1ccc(Oc2ccccc2)cc1)N1CCOCC1	36*	12*	15%	15%
CC(NCc1cc(Br)ccc1OCC(=O)NCc1ccccc1)c1ccccc1 (stereo not drawn)	-17	-1	nt	nt
O=C(N/N=C/c1cc(Br)c(Br)o1)c1ccc2c(c1)OCCO2	60*	28*	?	-15%
SMILES	Shiga toxin inh	CHX counter	Marburg entry inh	LASV entry inh
Cc1cccc(CNC(=O)Cn2nc(C)n3c(cc4cc(F)ccc43)c2=O)c1	nt	nt	7%[46.1 µM]	nt
COc1cc(C(C)=O)ccc1Oc1ncnc2c1cnn2-c1ccc(C)c(C)c1	63*	32*	?	-21%
O=C(COc1ncnc2cc(Cl)ccc12)c1ccccc1	98*	45*	nt	nt
O=C(NC1CCCCC1)NC1C2CC3CC(C2)CC1C3 (stereo not drawn)	-7	9	nt	nt
O=C(CN1CCC(n2nnc3cc(F)ccc32)CC1)Nc1ccccc1N1CCOCC1	-27	-2	13µM*!	-3%
CCOc1ccccc1/C=N/Nc1ccnc(=O)[nH]1	28	24*	?	?
O=C(OCc1ccc(F)cc1)c1ccc2ccccc2n1	46*	25*	15%[46.1 µM]	6%

Screening data: PubChem, National Center for Advancing Translational Sciences (NCATS)
